The whole screen tested about 370,000 compounds, of which about 3,100 (0.84%) were called active. Many of the other results were omitted from the sample, so actives are more common in it than they were. Unmarked numbers belong to inactive results. Rule as the data show it: active = inhibition above about 9.5%; inactive = the rest.
These molecules were tested against 1-phosphatidylinositol 4,5-bisphosphate phosphodiesterase gamma-1 (Homo sapiens) (UniProt P19174) (assay: blockers of human PLCG1 activity – biochemical, fluorescence, purified enzyme, primary screen (AID 720700)). Conditions: purified PLC-gamma1, fluorogenic substrate, at 12.2 µM, stronger effect = higher value.
Sequence of 1-phosphatidylinositol 4,5-bisphosphate phosphodiesterase gamma-1 (Homo sapiens) (P19174 whole entry, looked up): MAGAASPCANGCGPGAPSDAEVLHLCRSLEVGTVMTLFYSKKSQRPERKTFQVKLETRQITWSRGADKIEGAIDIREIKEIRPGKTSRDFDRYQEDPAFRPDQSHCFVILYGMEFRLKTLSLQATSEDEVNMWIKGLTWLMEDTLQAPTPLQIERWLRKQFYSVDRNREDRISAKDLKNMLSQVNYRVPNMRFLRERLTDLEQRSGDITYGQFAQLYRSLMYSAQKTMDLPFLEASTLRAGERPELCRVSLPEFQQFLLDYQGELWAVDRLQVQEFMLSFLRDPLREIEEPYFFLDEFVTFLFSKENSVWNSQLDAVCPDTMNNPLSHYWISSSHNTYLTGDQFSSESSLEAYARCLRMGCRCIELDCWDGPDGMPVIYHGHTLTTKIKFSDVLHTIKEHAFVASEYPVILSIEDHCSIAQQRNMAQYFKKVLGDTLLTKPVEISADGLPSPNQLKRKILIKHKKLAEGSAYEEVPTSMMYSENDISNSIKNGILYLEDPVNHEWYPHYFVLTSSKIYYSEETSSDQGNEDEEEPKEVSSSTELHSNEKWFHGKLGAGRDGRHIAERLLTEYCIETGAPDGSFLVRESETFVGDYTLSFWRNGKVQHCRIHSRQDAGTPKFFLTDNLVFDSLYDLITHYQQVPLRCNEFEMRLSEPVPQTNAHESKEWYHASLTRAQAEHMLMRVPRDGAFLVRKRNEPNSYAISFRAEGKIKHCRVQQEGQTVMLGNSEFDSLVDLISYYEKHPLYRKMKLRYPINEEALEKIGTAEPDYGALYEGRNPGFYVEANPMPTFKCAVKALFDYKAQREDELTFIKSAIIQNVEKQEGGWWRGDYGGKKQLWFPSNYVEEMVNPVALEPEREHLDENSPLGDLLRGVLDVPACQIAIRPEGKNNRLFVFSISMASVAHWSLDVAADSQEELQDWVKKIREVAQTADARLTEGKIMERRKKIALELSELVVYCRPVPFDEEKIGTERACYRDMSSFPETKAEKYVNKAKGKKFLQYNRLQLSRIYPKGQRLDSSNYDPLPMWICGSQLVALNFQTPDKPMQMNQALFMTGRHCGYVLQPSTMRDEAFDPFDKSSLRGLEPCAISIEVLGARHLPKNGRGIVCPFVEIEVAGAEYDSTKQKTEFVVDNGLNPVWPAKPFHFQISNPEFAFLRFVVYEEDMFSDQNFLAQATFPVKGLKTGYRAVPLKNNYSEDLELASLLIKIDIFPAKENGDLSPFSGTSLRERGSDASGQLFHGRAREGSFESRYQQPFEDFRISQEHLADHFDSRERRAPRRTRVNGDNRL

| Compound | inhibition |
| --- | --- |
| C[C@H]1CN(c2ccc(Br)cc2)C(=O)[C@@H]1CC(=O)Nc1ccc(Br)cc1 | -2.46% |
| COc1ccc(C(=O)CSc2nnc(-c3cnccn3)n2-c2ccc(C)cc2)cc1 | -2.8% |
| C=CCN1C(=O)[C@H](CC(=O)NCCCN2CCCC2=O)[C@@]2(C(=O)OCC)CCCC=C12 | -1.95% |
| COc1cc(OC)nc(S(C)(=O)=O)n1 | 16.5% (active) |
| O=C(NCCc1c[nH]c2ccccc12)OCc1cn(-c2c(F)cccc2F)nn1 | -2.05% |
| C[C@H]1CCC/C=C/C(=O)c2c(O)cc(O)cc2CC(=O)O1 | -3.4% |
| Cc1ccc(Cn2cc(CN3[C@@H](CC(C)C)COc4ccc(Cl)cc4S3(=O)=O)nn2)cc1 | 1.86% |
| COC(=O)[C@]12C[C@H](CC(=O)NCc3ccccc3)C(=O)N(CCC3=CCCCC3)C1=C[C@H](C(C)C)O[C@@H]2C1CC1 | 4.87% |
| Cc1ccc(CCN2CC(C(=O)NCCc3ccccc3)CC2=O)cc1 (stereo not given) | 7.32% |
| C=CCN1C(=O)[C@@H](CC(=O)N2CCN(C(=O)c3ccco3)CC2)[C@]2(C(=O)OC)CCCCC=C12 | -0.31% |
| CC(C)(C)NC(=O)C(c1cccnc1)N(C(=O)c1cnco1)c1ccc(C(C)(C)C)cc1 (stereo not given) | 0.93% |
| Cc1ccc(-c2csc(N(Cc3ccco3)C(=O)c3cccs3)n2)cc1 | 0.51% |
| O=C(N1CCOCC1)N1CC[C@H]2[C@H](CCCN2Cc2ccc(F)cc2)C1 | -1.67% |
| Cc1cccc(C(=O)Nc2c(-c3ccc(F)cc3)nc3ncccn23)c1 | -270% |
| Cc1ccccc1C(=O)Nc1ccccc1Sc1ccccc1 | 10.7% (active) |
| CCOc1ccc(CCNC(=O)COC(=O)c2c(OC)cccc2OC)cc1OCC | 6.67% |
| CC(C)CNS(=O)(=O)CC1NCCc2ccccc21 (stereo not given) | 1.24% |
| CC12c3ccccc3C(c3ccccc31)C1C(=O)N(Cc3cccnc3)C(=O)C12 (stereo not given) | 1.04% |
| Cc1ccc(-n2c(SCC(=O)Nc3ccc(S(=O)(=O)Nc4nccs4)cc3)nnc2-c2ccccn2)cc1 | -1.19% |
| O=C(c1ccccc1)c1ccc(-c2ccccc2C(=O)NC2CCCCN(Cc3ccc(Cl)cc3)C2=O)cc1 (stereo not given) | 1.5% |
| Cc1ccc(C)c(-n2c(SCC(=O)O)nc3sc4c(c3c2=O)CCCC4)c1 | 1.35% |
| COc1ccc(C(=O)CC(=O)c2ccc(C)cc2)c(O)c1 | -16% |

| Compound | inhibition |
| --- | --- |
| COC(=O)C1CN(CC(C)C)CCS(=O)(=O)N1Cc1ccc(C)cc1 (stereo not given) | 2.01% |
| COc1ccc(NC(=O)COC(=O)CNC(=O)C2CCCCC2)cc1 | 0.1% |
| CCN(CC(=O)Nc1ccc(C)c(S(=O)(=O)N(C)C)c1)Cc1ccccc1 | 0.58% |
| Cc1cccc([C@@H]2[C@@H]3C(=O)N(Cc4ccccc4)C(=O)[C@@H]3[C@]3(Cc4ccc(Cl)cc4)C(=O)N(c4cccc(Cl)c4)C(=O)N23)c1 | 11.3% (active) |
| Cc1c[nH]c2cccc(-c3ccc(Cl)cc3)c12 | -12% |
| O=C(CC(=O)N/N=C\c1cccc(Cl)c1Cl)NCc1ccccc1 | -0.34% |
| CN(CC(=O)NC1CCCCC1)S(=O)(=O)c1ccc(Br)s1 | 10.4% (active) |
| COc1ccc(C(CNC(=O)c2cc(S(=O)(=O)Nc3cccc(C)c3)ccc2C)N2CCCC2)cc1 (stereo not given) | 11% (active) |
| Cc1cc(C(=O)NN=C/C=C/c2ccco2)n[nH]1 | -16.7% |
| C=CCN(Cc1ccc2c(c1)OCO2)C(C#CC1CC1)C(C)(C)C (stereo not given) | -0.25% |
| CCCOc1ccc(Oc2c(Cl)cnn(Cc3cccc4ccccc34)c2=O)cc1 | -1.93% |
| COc1cccc(/C=C2\CC3(OC(C)=O)CCCN2C3)c1 (stereo not given) | -1.03% |
| FC(F)(F)c1cccc(NC(=S)OC2CCC23CCC(c2ccccc2)CC3)c1 (stereo not given) | -0.1% |
| COC(=O)C[C@H]1CC[C@H]2[C@H](COc3ccc(NC(=O)C4CC4)cc3C(=O)N2C)O1 | -1% |
| CC(=O)N1CCN(CC(c2ccccc2)c2ccccc2)CC1 | -0.45% |
| COC(=O)C1CN(Cc2ccc(F)cc2)CCS(=O)(=O)N1Cc1ccc(Cl)cc1 (stereo not given) | -0.52% |
| CC(=O)C1=C(O)C(=O)N(c2ccc(Br)cc2)C1c1ccc([N+](=O)[O-])cc1 (stereo not given) | 2.17% |
| O=C1N[C@@H](c2ccccc2)COC(=O)[C@H](Cc2ccc(F)cc2)C/C=C\C[C@@H]1CC(=O)N(CCO)Cc1ccccc1 | 9.59% (active) |
| C=C(C)C1CC23C(=O)C4(C(=O)c5ccccc5)C[C@@]5(C)CCC(CC2C1(C)C)(C4=O)C35OC (stereo not given in full) | -0.5% |
| Cc1ccc(Cn2ccc(NC(=O)C3C4CCC(C4)C3C(=O)O)n2)cc1 (stereo not given) | 9.61% (active) |
| C/C(=N\NC(=O)c1cccc(N2CCCC2=O)c1)c1ccc(N)cc1 | 1.08% |
| CC(C)(C)OC(=O)NCCc1ccccc1/C=C/S(=O)(=O)NCc1ccc(F)cc1 | -0.15% |

| Compound | inhibition |
| --- | --- |
| O=C(/C=C/c1c(F)cccc1Cl)Nc1nn[nH]n1 | 12.5% (active) |
| Cc1cc(C)n2ncc(C(=O)Nc3ccc4c(c3)OCCO4)c2n1 | -0.99% |
| CC1=NCCN1S(=O)(=O)c1cccc([N+](=O)[O-])c1 | -1.13% |
| O=c1c2ccccc2c(-c2ccc(Br)cc2)nn1Cc1ccccc1 | -0.25% |
| CCOC(=O)[C@]12CCCC=C1N(Cc1ccc(OC)cc1)C(=O)[C@@H]2CC(=O)NCc1cccs1 | 0.39% |
| CCOc1ccc(N(CC(=O)Nc2c(C)n(C)n(-c3ccccc3)c2=O)S(=O)(=O)c2ccc(Cl)s2)cc1 | 1.1% |
| Cc1ccc(CN2CC(C(=O)NNC(=O)Cn3ccc(C(F)(F)F)n3)CC2=O)cc1 (stereo not given) | 2.76% |
| CC(=O)Nc1ccc(OC[C@@H](O)CN2CCC(C(O)(c3ccccc3)c3ccccc3)CC2)cc1 | -0.12% |
| COc1ccc(-n2ncc3c2CC(C)(C)CC3NC(=O)CCc2c(C)nn(C)c2C)cc1 (stereo not given) | 2.97% |
| C[C@@H]1CN([C@H](C)CO)C(=O)CCCn2nncc2CO[C@@H]1CN(C)C(=O)OCc1ccccc1 | 5.09% |
| Cc1ccc(NC(=O)Nc2cc(C)nn2-c2ccccc2)cc1 | -1.85% |
| CC(C)n1c(CN2CCN(Cc3ccccc3)CC2)nc2ccccc21 | 9.89% (active) |
| Cc1ccc(C(=O)N2CCN(C(=O)N3CCOCC3)CC2)cc1 | 10.4% (active) |
| O=S1(=O)c2c(NCc3ccco3)cccc2Oc2ccccc2CN1Cc1cn(Cc2cccc(C(F)(F)F)c2)nn1 | -41.1% |
| C[C@H](C(=O)N(C)c1ccccc1)[C@@H](O)c1ccc2ccccc2c1 | 16.5% (active) |
| Cc1ccc(-c2c(C)n([O-])c3c([n+]2=O)CCC3)cc1 | 1.87% |
| O=C(Nc1ccc(Br)cc1)OCCN1C(=O)CCC12CCC(c1ccccc1)CC2 (stereo not given) | 4.23% |
| COC(=O)C1CN(Cc2cn(Cc3ccc(F)cc3)nn2)CCS(=O)(=O)N1Cc1ccc(Cl)cc1 (stereo not given) | 0.64% |
| FC(F)(F)c1cccc(Cn2ccc3ccc(-c4ccc5ccn(Cc6ccccc6)c5c4)cc32)c1 | -66.4% |
| Nn1cnnc1N/N=C/c1cc([N+](=O)[O-])c(Cl)cc1Cl | 13.2% (active) |
| Cc1ccc(-n2c(COc3ccccc3)nnc2SCC(=O)Nc2ccc3c(c2)OCCO3)cc1 | 2.55% |

Reference: PubChem BioAssay AID720700 (The Scripps Research Institute Molecular Screening Center, 2013)
